Assay results published in PubChem BioAssay (Tox21).
A structure can be active in one record and inactive in another. The source made the active and inactive calls. A call without a number means that no potency is given here. Calls come from the whole dose curve; as a rule, active = well fitted activation curve with a large enough effect in the repeat runs; inconclusive = weak or mixed curves; inactive = flat fitted curve, though single readings scatter.

Assay: A CellTox Green Cytotoxicity Assay to monitor cytotoxicity in HepG2 cells - 0 hour (AID 1224882); note: nearly all actives have a fitted effect of over 35% in size
Conditions: CellTox Green fluorescence; series mostly up to 76.8 µM
Text: National Center for Advancing Translational Sciences [NCATS]
NIH Chemical Genomics Center [NCGC]
U.S. Environmental Protection Agency [EPA]
National Institutes of Environmental Health Sciences [NIEHS]
National Toxicology Program [NTP]
Cell-based models are critical for drug discovery. Determining the natural cytotoxic effects resulting from test compounds is an essential research activity. A CellTox Green Cytotoxicity Assay to monitor cytotoxicity in real time of continues cell culture during 40 hours of the compound treatment was used to screen Tox21 10K library compounds in HepG2 cells. CellTox Green Cytotoxicity Assay is a nonlytic, homogeneous, biofluorescent method to measure cytotoxicity in cell culture after experimental manipulation. The assay system uses a proprietary asymmetric cyanine dye that is excluded from viable cells but preferentially stains the dead cell's DNA. […] Viable cells produce no appreciable increases in fluorescence. Therefore, the fluorescence signal produced by the binding interaction with dead cell DNA is proportional to cytotoxicity.
The mixture of HepG2 cell suspension and reagents were dispensed at 600cells/6 ul/well in 1536-well tissue culture treated black solid bottom plates using a Multidrop dispenser. After the assay plates were incubated at a 37 C/5% CO2 incubator for 5 hours, 23 nL of compounds dissolved in DMSO, positive and negative controls was transferred to the assay plate by a pintool work station. The plates were incubated at 37 C for 40 hours. The fluorescence intensity were measured at 0h, 8h, 16h, 24h, 32h and 40h time points using ViewLux plate reader during compound treatment.
Potency is the fitted concentration of half-maximal effect.

| Structure (SMILES) | Potency |
| --- | --- |
| CN(C)c1ccc(C(=N)c2ccc(N(C)C)cc2)cc1 | inactive |
| CNC[C@H](O)[C@@H](O)[C@H](O)[C@H](O)CO | inactive |
| CC1=C(CC(=O)O)c2cc(F)ccc2/C1=C\c1ccc(S(C)=O)cc1 (stereo not given) | inactive |
| NC(=O)/N=N/C(N)=O | inactive |
| C[C@@H](O)[C@H]1C(=O)N2C(C(=O)O)=C(S[C@@H]3CN[C@H](C(=O)N(C)C)C3)[C@H](C)[C@H]12 | inactive |
| CCCCC(CC)COC(C)=O (stereo not given) | inactive |
| COCC(=O)O | inactive |
| Oc1ccc2ccccc2c1N=Nc1ccccc1 | inactive |
| CCCCC(CC)C(=O)OCCOCCOCCOC(=O)C(CC)CCCC (stereo not given) | inactive |
| CC1=C(/C=C/C(C)=C/C=C/C(C)=C/CO)C(C)(C)CCC1 | inactive |
| Cc1ccc(C(=O)O)o1 | inactive |
| CC#C[C@]1(O)CC[C@H]2[C@@H]3CCC4=CC(=O)CCC4=C3[C@@H](c3ccc(N(C)C)cc3)C[C@@]21C | inactive |
| CC(=O)CCc1ccccc1 | inactive |
| CCc1ccccc1O | inactive |
| CC(C)Cc1ccccc1 | inactive |
| CC[Si](OC(C)=O)(OC(C)=O)OC(C)=O | inactive |
| C=C(C)C(=O)OCCCCCCCCCCCC | inactive |
| O=S(=O)(Oc1ccc(Cl)cc1Cl)c1ccccc1 | inactive |
| CCCCC(CC)COC(=O)CCCCCCCC(=O)OCC(CC)CCCC (stereo not given) | 54.9 µM (active) and inactive |
| CCCCCCCCCCCCN | inactive |

| Structure (SMILES) | Potency |
| --- | --- |
| O=C1CCCCC1 | inactive |
| C/C=C(C)/C=C/C=C(C)C | inactive |
| C=C(C#N)C(=O)OCC | inactive |
| C=C(C)C(=O)OCCC[Si](OC)(OC)OC | inactive |
| CCOC(=O)C1OC1c1ccccc1 (stereo not given) | inactive |
| CCCCOCCOCCOC(=O)CCCCC(=O)OCCOCCOCCCC | inactive |
| Oc1ccc2ccccc2c1 | inactive |
| CC1(C)CC(N=C=O)CC(C)(CN=C=O)C1 (stereo not given) | inactive |
| CC(=O)[C@@]1(O)CC[C@H]2[C@@H]3CCC4=CC(=O)CC[C@]4(C)[C@H]3CC[C@@]21C | inactive |
| CC(C)NCC(O)COc1cccc2ccccc12 (stereo not given) | inactive |
| C=C1C2CCC(C2)C1(C)C (stereo not given) | inactive |
| O=[N+]([O-])c1cccc(Cl)c1 | inactive |
| CCOC(=O)/C=C\C(=O)OCC | inactive |
| CN(CCOc1ccc(CC2SC(=O)NC2=O)cc1)c1ccccn1 (stereo not given) | inactive |
| CC(C)(C)C(=O)C1C(=O)c2ccccc2C1=O | inactive |
| CCc1ccc(O)cc1 | inactive |
| CC(C)(C)C1CCC(O)CC1 (stereo not given) | inactive |
| Nc1c(S(=O)(=O)O)cc(Br)c2c1C(=O)c1ccccc1C2=O | inactive |
| c1ccc2ccccc2c1 | inactive |
| CCCCCCCCCCC=CC1CC(=O)OC1=O (stereo not given) | inactive |
